# Rows were chosen to be rich in hits. Some 2.8% of all compounds tested hit in one or more screens of this group.
# IP6K1 inh = blocks human inositol hexakisphosphate kinase 1; activity change, % (series mostly up to about 58 µM); IP6K1 kinase, ADP-Glo luminescence, 2 h; hits give low values; Q92551; hit rate 0.81% among 140,000; AID 1645851; in the data active means activity change below about -25%
#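 ADP-Glo luminescence measures ADP made by human IP6K1 during a 2 h RT reaction with ATP/IP6 (mix at 1.3 mM/130 uM); top library doses 57.5 and 19.1 uM final.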
# HEK293 viab = cell viability loss counter-screen. HEK-293-SNCA-luc viability, GF-AFC fluorescence, 24 h. Potency, µM (top dose mostly 57.1 µM), most hits filed as cytotoxic. hit rate 0.12% among 150,000. AID 1671193; further: nearly all actives have a fitted effect of over 30% in size
#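 HEK-293-SNCA-luc cells (1500/well) plated 24 h, then exposed 24 h to a dilution series; GF-AFC added 30 min at 37C, fluorescence 405/540 nm; normalised to medium-only and DMSO wells, Hill fit.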
# KDM5B inhibitor = inhibitors of human KDM5B histone demethylase; Potency, µM (series often up to 57.7 µM), actives largely listed as inhibitors; AID 1347165; hit rate 2.6% among 220,000; KDM5B demethylase, FDH-coupled NADH fluorescence (FDH is formaldehyde dehydrogenase); Q9UGL1; further: nearly all actives have a fitted effect of over 70% in size
# Target sequence (Q9UGL1 whole entry, looked up): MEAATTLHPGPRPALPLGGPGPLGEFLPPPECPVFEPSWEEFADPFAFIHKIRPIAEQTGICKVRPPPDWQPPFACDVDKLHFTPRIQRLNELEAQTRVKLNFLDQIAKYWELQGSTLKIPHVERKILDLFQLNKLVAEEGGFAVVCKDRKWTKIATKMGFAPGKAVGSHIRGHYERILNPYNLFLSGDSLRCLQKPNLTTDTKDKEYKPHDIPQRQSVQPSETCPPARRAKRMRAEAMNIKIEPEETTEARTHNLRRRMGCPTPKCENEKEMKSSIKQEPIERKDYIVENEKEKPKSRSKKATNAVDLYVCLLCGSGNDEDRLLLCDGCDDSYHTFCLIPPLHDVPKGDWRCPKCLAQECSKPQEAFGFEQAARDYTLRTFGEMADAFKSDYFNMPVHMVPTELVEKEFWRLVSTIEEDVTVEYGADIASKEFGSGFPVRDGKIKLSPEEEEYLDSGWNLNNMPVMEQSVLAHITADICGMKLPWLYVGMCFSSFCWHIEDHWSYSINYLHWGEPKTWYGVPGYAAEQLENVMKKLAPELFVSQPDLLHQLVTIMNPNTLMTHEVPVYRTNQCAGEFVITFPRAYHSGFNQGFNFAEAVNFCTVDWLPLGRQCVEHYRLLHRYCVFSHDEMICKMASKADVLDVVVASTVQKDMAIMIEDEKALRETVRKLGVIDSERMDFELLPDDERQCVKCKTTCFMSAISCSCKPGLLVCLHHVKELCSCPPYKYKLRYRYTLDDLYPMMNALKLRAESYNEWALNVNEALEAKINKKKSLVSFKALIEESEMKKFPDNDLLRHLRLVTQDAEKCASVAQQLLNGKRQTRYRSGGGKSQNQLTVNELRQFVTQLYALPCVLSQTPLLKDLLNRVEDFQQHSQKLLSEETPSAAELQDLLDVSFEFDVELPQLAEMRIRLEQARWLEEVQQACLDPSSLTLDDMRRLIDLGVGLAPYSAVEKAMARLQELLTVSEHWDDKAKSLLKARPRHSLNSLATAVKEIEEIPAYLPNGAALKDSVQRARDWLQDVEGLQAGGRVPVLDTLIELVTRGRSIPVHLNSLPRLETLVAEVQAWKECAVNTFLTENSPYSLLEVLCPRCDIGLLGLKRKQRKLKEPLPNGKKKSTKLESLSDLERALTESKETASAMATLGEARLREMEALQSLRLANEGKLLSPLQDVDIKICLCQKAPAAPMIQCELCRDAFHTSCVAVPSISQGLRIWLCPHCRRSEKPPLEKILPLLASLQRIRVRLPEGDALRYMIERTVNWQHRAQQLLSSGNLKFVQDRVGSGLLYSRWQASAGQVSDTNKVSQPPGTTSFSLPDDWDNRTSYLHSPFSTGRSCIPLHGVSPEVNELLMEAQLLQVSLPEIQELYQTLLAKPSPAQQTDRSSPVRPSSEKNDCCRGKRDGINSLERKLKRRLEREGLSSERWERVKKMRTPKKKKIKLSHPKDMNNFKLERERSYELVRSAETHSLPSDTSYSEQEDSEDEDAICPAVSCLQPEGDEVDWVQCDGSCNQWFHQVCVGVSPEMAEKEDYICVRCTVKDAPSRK
#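 Measured: NADH fluorescence change, 30 min, RT. System: KDM5BΔAP 200 nM final, H3K4me3 peptide, α-KG, Fe(II), ascorbate, NAD⁺ plus FDH, pH 7.5 HEPES. Compounds: titrated, 10 min pre-incubation with enzyme.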
# SNCA expr inhib = SNCA gene expression inhibition | HEK-293 SNCA-luciferase knock-in, luminescence, 24 h | Potency, µM (doses to about 57.2 µM), usual class: inhibitors | hit rate 0.17% among 140,000; further: nearly all actives have a fitted effect of over 45% in size
# Hits are given with their value; n = inactive; u = inconclusive; x = no result shown; [ ] = another dose, or the depositor's remark. Unless noted, the call rests on the fitted dose curve; in most records, active means well fitted curve in the direction sought with a large enough effect; inconclusive means small, poorly fitted or top-dose-only effect, or another doubt; inactive means no such curve, though single readings can be large; an effect the other way counts as inactive or inconclusive.
SMILES,IP6K1 inh,HEK293 viab,KDM5B inhibitor,SNCA expr inhib
CC(=O)N1C[C@@H]2CCCN3CCC[C@@H]([C@H]23)[C@H]1CCCC(=O)N(C)C,n,n,20µM,n
COc1ccc(OC)c(CN2CCCn3nc(C)c(-c4ccccc4OCc4ccccc4)c32)c1,n,4µM,28µM,u
N#Cc1ccc(CN2CCCC3(COc4ccccc4C(=O)N3)C2)cc1 (stereo unspecified),n,n,35µM,u
Cc1ccccc1-c1nc2cc3c(cc2cc1CN1CCC[C@H]1CO)OCO3,n,n,u,n
Cc1ccc(C2(O)CCN(c3cc(C(F)(F)F)ccn3)CC2)nc1,n,n,25.1µM,n
CN(C)c1cc(=O)c2ccnc(-c3ccc(N4CCOCC4)cc3)c2o1,n,n,31.6µM,n
O=C(NCc1nnc2ccc(-c3ccccc3)nn12)c1cccc(C(F)(F)F)c1,n,n,32µM,n
COc1ccc(NC(=O)c2ccc3c(c2)NC(C)(CNc2ccccc2)CO3)cn1 (stereo unspecified),n,n,n,u
CCCNC(=O)Cc1csc2nc(C)c(-c3cc(C)n(-c4ccc(C(C)C)cc4)n3)c(=O)n12,n,n,28.2µM,n
OCC1CCCCN1CCNc1nccc(-c2cccnc2)n1 (stereo unspecified),n,n,25µM,n
CCC1(N2CCN(C(=O)c3ccc(F)c(Cl)c3)CC2)CCN(C(=O)NC)C1 (stereo unspecified),n,n,n,n
COc1cc(F)ccc1-c1nccc2c(=O)cc(N3CCOCC3)oc12,n,n,35.5µM,n
COc1cccc(Nc2ccc3c(n2)C(C)(C(=O)NCc2cccs2)CN(C)C3)c1 (stereo unspecified),n,n,28µM,n
CN1C(=O)N(C)C2(CCN(c3cc(C4CC(O)C4)ncn3)CC2)C1=O (stereo unspecified),n,n,n,n
COC(=O)CNC(=O)c1cc(-c2cccc(C(F)(F)F)c2)c2nncn2n1,n,n,79µM,n
O=c1cc(N2CCOCC2)oc2c(Nc3ccccn3)nccc12,n,n,u,n
Cc1ccc2c(n1)N(C)[C@H](CO)CCN(C(=O)Nc1ccccc1)C2,n,n,n,n
c1ccc(-c2noc(-c3cncnc3NCc3ccc4c(c3)OCO4)n2)cc1,n,n,13µM,n
Cc1nc2c(OCC(=O)OC(C)(C)C)cccn2c(=O)c1-c1cc(C)n(-c2ccc(Cl)cc2)n1,n,n,28µM,n
COc1ccc(C(=O)NC2CCN(c3nc4ncccc4o3)CC2)cc1,n,u,22µM,n
CN1c2cccnc2CN(CC2CCCCC2)CC[C@H]1CO,n,n,28µM,n
Cn1ncc(CN2CCc3nc(-c4ccc(F)cc4F)[nH]c3C2)c1C1CC1,n,n,25µM,n
Cc1ccc2c(C(=O)NCCc3cccnc3)cc(NC(=O)C(C)C)cc2n1,n,n,20µM,n
Cc1cc(C)c(SC(C)C(=O)NC2CC2)c(C)c1 (stereo unspecified),x,x,n,x
COCCNC(=O)c1cc(C2CC2)nc2c1c(C1CCNC1)nn2C (stereo unspecified),n,n,89.1µM,n
SMILES,IP6K1 inh,HEK293 viab,KDM5B inhibitor,SNCA expr inhib
O=C(COc1cccc(-n2cnnn2)c1)N1CCN(S(=O)(=O)c2cccc(F)c2)CC1,x,x,n,x
Cc1ncnc(N2CCN(C(=O)C3CCN(C(=O)C4CC4)CC3)CC2)c1C,n,n,n,n
CC(=O)N1CCC(N2CC[C@@H](CO)N(C)c3nc(C)ccc3C2)CC1,n,n,32µM,n
Cc1cc(C)n(CCC(=O)N2CCCC(c3nnnn3C)C2)n1 (stereo unspecified),n,n,25µM,n
COc1ccc(C(=O)NCCc2ncc(C)n2CC2CC2)cc1,n,n,n,n
O=C(N[C@H]1CO[C@H]2[C@@H]1OC[C@@H]2Nc1nccc(-c2cccc(F)c2)n1)c1ccccc1,n,n,u,u
N[C@@H](Cc1cc(I)c(Oc2cc(I)c(O)c(I)c2)c(I)c1)C(=O)O,n,n,x,n
Cc1ccccc1N1Cc2c(ncnc2N2CCC(O)CC2)N(C)CC1=O,n,n,n,n
O=C([C@@H]1C[C@H](F)CN1C(=O)c1ccccc1Cl)N1CCCCC1,n,n,x,n
Cc1cnc2c(C(=O)NCc3cccnc3Oc3ccccc3)cnn2c1,n,n,u,n
CCOc1ccc(C(=O)N2CC(COC)C3(CCNCC3)C2)cc1OCC (stereo unspecified),n,n,n,n
COc1ccc(CN2CC3ON=C(C(=O)O)C3C2)cc1 (stereo unspecified),n,n,n,n
CC1(c2ccccc2)N(Cc2ccc(O)cc2)C(=O)OC12CCN(Cc1c[nH]c3ccccc13)CC2 (stereo unspecified),n,n,u,n
O=C(NCCc1ccccc1F)c1ccncc1,x,x,n,x
COc1ccc2c(c1)CCc1c-2n[nH]c1C(=O)N1CCc2c(nc3cc(-c4ccccc4)[nH]n3c2=O)C1,n,n,16µM,n
COCCCNC(=O)C1(C)CN(C)Cc2ccc(NCc3ccccc3)nc21 (stereo unspecified),n,n,32µM,n
CCc1nc2c(NS(=O)(=O)c3cccnc3)cccn2n1,n,n,n,n
Cn1cncc1CNC(=O)c1cc(-c2ccc(F)cc2)cc2ncn(C)c12,n,n,28µM,n
CC(Cc1ccncc1)Nc1nccc(-c2cnn(-c3ccccc3F)c2)n1 (stereo unspecified),n,n,28µM,n
O=S(=O)(Nc1cccn2nc(C3CC3)nc12)c1cccnc1,n,n,3.5µM,n
COc1cccc(C(=O)N2CCOC[C@H](Oc3ccc(C(F)(F)F)cn3)C2)c1,n,n,n,n
CCc1noc(-c2ccn3c(CNC(=O)c4cccnc4)nnc3c2)n1,n,n,28µM,n
COc1ccc(CC(=O)NC(C)c2cccs2)cc1OC (stereo unspecified),x,x,n,x
COCCC1(NC(=O)C2CCOCC2)CCN(C(=O)C2CCCCC2)CC1,n,n,n,n
CC1(COc2ccccc2)COc2ccc(C(=O)NCc3cccc(F)c3)cc2N1 (stereo unspecified),n,n,32µM,n
CCN(CC)CCCNC(=O)c1ccc2c(c1)NC(=O)C(CS(=O)(=O)Cc1ccc(F)cc1Cl)N2 (stereo unspecified),n,n,u,n
CN1CCC2(C1)CN(Cc1ccccc1)c1ccc(C(=O)Nc3ccc(F)cc3)cc12 (stereo unspecified),n,n,u,n
CC1(C)CC(Nc2nccc(C(F)(F)F)n2)CC(C)(C)N1,x,x,n,x

# Assay outcomes: PubChem BioAssay, National Center for Advancing Translational Sciences (NCATS)
